Compound activity deposited in PubChem BioAssay by several laboratories.
This excerpt belongs to a sample that is enriched for hits.
GIRK2 act: Activators of human GIRK2-containing channels. P48051. HEK293 GIRK2/NPY4 cells, thallium flux fluorescence. activation (% efficacy), % for hits at 37.5 µM. 34,000 tested, under 10 active. AID 1259324;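 active means primary screen hit, no activity in plain HEK293 cells, and in GIRK2-only cells above 5% efficacy rising with concentration; inactive means the rest, including fluorescent compounds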;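 further: efficacy is normalized control-subtracted fluorescence 15 s after thallium addition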
AMPAR-TARP mod: modulators of AMPA receptor GluA2-stargazin complexes; AID 1259245; O88602+P19491; HEK293 GluA2+stargazin, membrane potential dye (FDSS), glutamate EC50; hits were called plate by plate, in both directions; 40,000 compounds, 3.5% hits; calls only at 30 µM;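 active means any of four per-well response measures lying three or more SD from its plate-wide compound average, in either direction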
An asterisk follows results filed as active; i = inactive; / = not tested or not shown; + = active, no number.

SMILES | GIRK2 act | AMPAR-TARP mod
COc1ccc(CC(=O)Nc2ccc(CC(=O)N3CCCC3)cc2)cc1 | i | i
CCOC(=O)N1CCN(C(=O)c2ccc(S(=O)(=O)NCc3cccs3)o2)CC1 | i | i
Cc1ccc(S(=O)(=O)NCC2CCN(C)CC2)c(C)c1 | i | i
Cc1c(Cl)cccc1NC(=O)Cn1c(=O)c(CNc2ccccc2)cc2cc3c(cc21)OCCO3 | i | +
COCC(=O)N1CCCc2ccc(NC(=O)c3ccsc3)cc21 | i | i
COc1ccccc1NC(=O)CSc1ccc(-c2cc(OC)c(OC)c(OC)c2)nn1 | i | i
COc1ccc(Nc2cc(C)nc(NCCNC(=O)c3nccc(C)n3)n2)cc1 | i | /
CCOC(=O)c1scc(-c2ccc(C)cc2)c1S(=O)(=O)Nc1ccc2c(c1)OCCO2 | i | +
COc1ccc(C)cc1NC(=O)C(=O)NCC1CCN(C(=O)c2snnc2C)CC1 | i | i
CS(=O)(=O)c1ccc(NC(=O)c2ccc(F)cc2F)cc1 | i | i
COc1ccc2sc(N(CCN3CCOCC3)C(=O)c3ccc([N+](=O)[O-])o3)nc2c1 | / | i
Cc1ccc(C2=CC(c3ccc(Cl)cc3)n3nc(N4C(=O)CCC4=O)nc3N2)cc1 (centres undefined) | / | +
COCCn1c(=S)[nH]c2cc(C(=O)NCc3ccco3)ccc2c1=O | i | i
Cc1cc(C(=O)Nc2sc3c(c2C#N)CCN(Cc2ccccc2)C3)on1 | i | /
Nc1ccc2c3c(cccc13)C(=O)N(c1ccccc1)C2=O | / | +
COc1ccc(OC)c(-c2ccc(=O)n(CCNC(=O)Nc3ccccc3)n2)c1 | i | i
COCCn1c(=NC(=O)c2ccn(C)n2)sc2cc(OC)ccc21 | i | i
Cc1ccc(NC(=O)CC2SC(=O)N(CC(=O)c3ccccc3)C2=O)c(C)c1 (centres undefined) | i | i
Cc1cn2c3c(=O)n(Cc4ccccc4Cl)c(=O)n(C)c3nc2n1CCO | i | i
COCC(=O)NCCOc1ccc2nnc(-c3ccccc3Cl)n2n1 | i | i
Cc1cccc(Nc2ccc(N3CCN(S(=O)(=O)c4c(C)noc4C)CC3)nn2)n1 | i | +
COc1ccc(S(=O)(=O)CCCC(=O)Nc2nc(-c3cccc([N+](=O)[O-])c3)cs2)cc1 | i | i
COc1ccc(S(=O)(=O)N2CCCCC2CC(=O)NC2CCCCCC2)cc1 (centres undefined) | / | +
O=C(Nc1ccc2c(c1)CCCN2C(=O)c1cccs1)C1CCCC1 | i | i
COc1ccc(CNC(=O)N2CCN(CCn3ccnc3)CC2)cc1 | i | /
SMILES | GIRK2 act | AMPAR-TARP mod
CCOCCn1c(=O)c2c(nc3n(-c4cccc(C)c4C)c(C)cn23)n(C)c1=O | / | i
COc1ccccc1C(=O)N(CCc1cccs1)c1nc2ccc(S(C)(=O)=O)cc2s1 | i | +
Cc1cc(N(C)C)nc(NCCNC(=O)Nc2cccc(C(F)(F)F)c2)n1 | i | +
COc1cccc(-n2nnc3c(N4CCN(C(=O)c5cccc(OC)c5OC)CC4)ncnc32)c1 | / | i
COc1ccc(-n2nnc3c(N4CCN(C(=O)c5ccccc5C(F)(F)F)CC4)ncnc32)cc1 | / | i
O=C(CCSc1ccccc1)NCCC(O)c1cccs1 (centres undefined) | i | i
COc1ccc2nc(-c3cccc(NC(=O)Nc4ccc(F)cc4)c3)cn2n1 | i | +
NC(=O)CSc1nc(-c2ccccc2)c(NC(=O)c2cccc(Cl)c2)s1 | i | +
O=C(NCC1(c2ccccc2)CCOCC1)c1ccccc1C(F)(F)F | i | i
CCOC(=O)Cn1c(=O)c2c(nc3n(-c4ccc(C)cc4C)c(C)c(C)n23)n(C)c1=O | / | i
COCC(C)(O)CNC(=O)c1cn(C)nc1OC (centres undefined) | i | +
CCCNC(=O)CCCCn1c(=O)c2ccccc2n(CC(=O)Nc2cccc(SC)c2)c1=O | i | i
Cc1nc(NC(=O)Cn2c(-c3cnccn3)nc3ccccc32)sc1C(=O)N(C)C | i | i
CN(C(=O)Cn1cnc2c(-c3ccccc3)csc2c1=O)c1ccc(F)cc1 | i | i
COc1ccc(OC)c(NC(=O)c2nn(-c3ccc(F)cc3)cc2OCc2ccccc2)c1 | i | i
Cc1ccc(-n2ccnc2N2CCN(C(=O)CCc3ccccc3)CC2)cc1 | i | i
CCOCCn1c(=NC(=O)c2ccn(C)n2)sc2cc(C(=O)OCC)ccc21 | i | +
COc1ccc(-c2cc(CC(=O)NCCN3CCOCC3)no2)cc1 | i | /
